Measured values published in PubChem BioAssay (EPA / NIEHS).
Some structures have more than one record in an assay (separate samples or runs), and their calls can disagree. Active and inactive are the calls of the source. How the source made its calls: active means hit-call score of the fitted dose curve at least 0.9, where 1 is the maximum; inactive means score below 0.9.

How the values were obtained:
[1] = ATG_M_19_CIS: Attagene CIS-FACTORIAL HepG2 Assay for M19 Transcription Factor (Internal Marker) (AID 2282939); details: HepG2 Attagene CIS-FACTORIAL M19 internal marker reporter; actives raise or lower the signal
Method in brief: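 In this multiplexed cell assay, transiently transfected HepG2 reporter units report endogenous transcription-factor activity; after 24 hours of treatment, labelled reporter cDNA fragments are quantified by capillary electrophoresis and fitted bidirectionally against DMSO.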

[2] = ATG_ERE_CIS: Attagene CIS-FACTORIAL HepG2 Assay for Estrogen Response Element (ERE) (AID 2282940); details: HepG2 ERE cis-reporter, Attagene RNA transcript; actives raise or lower the signal
Method in brief: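 Measuring endogenous transcription factor output, the assay doses transfected HepG2 cells for 24 hours and quantifies reporter transcripts by fluorescent RT-PCR and capillary electrophoresis, with DMSO as baseline.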

[3] = ATG_Ets_CIS: Attagene CIS-FACTORIAL HepG2 Assay for human Erythroblast Transformation Specific (ETS) (AID 2282941); details: HepG2 ETS cis-reporter transcription, actives raise or lower the signal
Method in brief: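 After transient cis-reporter transfection, HepG2 cells receive test chemical for 24 h. Reporter mRNA levels, measured by RT-PCR and capillary electrophoresis fluorescence, are analysed bidirectionally relative to the DMSO baseline.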

[4] = biological target: Hepatocyte nuclear factor 3-beta (Homo sapiens) (UniProt Q9Y261); assay: ATG_FoxA2_CIS: Attagene CIS-FACTORIAL HepG2 Assay for human Forkhead box A2 (FOXA2) (AID 2282942); details: HepG2 cis-reporter transcription factor activity, 24 h; actives raise or lower the signal
Method in brief: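 Readout: fluorescent reporter transcripts resolved by capillary electrophoresis after RT-PCR. Transiently transfected HepG2, 24 h compound exposure, endogenous TF activity at cis promoter elements. Gain or loss of signal fitted relative to DMSO.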

[5] = ATG_FoxO_CIS: Attagene CIS-FACTORIAL HepG2 Assay for human Forkhead box O (FoxO) (AID 2282943); details: HepG2 Attagene cis-reporter, FoxO element, mRNA; actives raise or lower the signal
Method in brief: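 HepG2, transient MRTU transfection (cis element, endogenous TFs). Dose 24 h. TriZol RNA → oligo(dT) RT → PCR → 6-FAM primer extension → HpaI cut → CE. Gain/loss vs DMSO.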

[6] = ATG_GATA_CIS: Attagene CIS-FACTORIAL HepG2 Assay for human GATA Binding Protein (AID 2282944); details: HepG2 GATA cis-element reporter, Attagene multiplex mRNA; actives raise or lower the signal
Method in brief: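 Measures endogenous transcription factor-driven reporter mRNA in HepG2 cells transiently carrying cis-regulated constructs. 24 h dosing; RNA via oligo(dT) reverse transcription, PCR, HpaI digestion, capillary electrophoresis; fitted relative to DMSO.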

[7] = ATG_GLI_CIS: Attagene CIS-FACTORIAL HepG2 Assay for human Zinc Finger Protein GLI1 (AID 2282945); details: HepG2, Attagene cis-factorial reporter mRNA, GLI element; actives raise or lower the signal
Method in brief: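 Bidirectional curve fits relative to DMSO, using reporter mRNA levels from RT-PCR plus capillary electrophoresis. Cells were HepG2 transiently carrying cis-regulated reporter constructs, harvested 24 h after dosing.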

[8] = biological target: Bile acid receptor (Homo sapiens) (UniProt Q96RI1); assay: ATG_IR1_CIS: Attagene CIS-FACTORIAL HepG2 Assay for human Nuclear Receptor Subfamily 1 Group H Member 4 (NR1H4), IR1 submotif (AID 2282946); details: IR1 reporter transcription, actives raise or lower the signal
Method in brief: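 Cells (human HepG2) carry transiently transfected cis-promoter reporter transcription units. Compounds are incubated 24 h, total RNA is reverse-transcribed and amplified, and labelled fragments are resolved by capillary electrophoresis. Curves use DMSO as baseline.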

[9] = ATG_ISRE_CIS: Attagene CIS-FACTORIAL HepG2 Assay for human Interferon Regulatory Factor 1 (IRF1) binding to an Interferon-Stimulated Response Element (ISRE) (AID 2282948); details: HepG2 ISRE cis-reporter (Attagene), mRNA transcription readout; actives raise or lower the signal
Method in brief: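 Quantitation relies on labelled RT-PCR fragments separated by capillary electrophoresis. Human HepG2 cells bearing cis-promoter reporter constructs were treated 24 h; DMSO served as baseline for bidirectional fitting.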

[10] = ATG_GRE_CIS: Attagene CIS-FACTORIAL HepG2 Assay for human Glucocorticoid Response Elements (GRE) (AID 2282947); details: HepG2 GRE cis-reporter, Attagene multiplex mRNA; actives raise or lower the signal
Method in brief: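 Assay uses human hepatoma HepG2 cells transfected with cis-promoter reporter units, exposed 24 h. mRNA from reporters detected by RT-PCR plus capillary electrophoresis; DMSO serves as negative control and baseline.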

Measured: AC50

Sequence of Hepatocyte nuclear factor 3-beta (Homo sapiens) (Q9Y261 whole entry, looked up): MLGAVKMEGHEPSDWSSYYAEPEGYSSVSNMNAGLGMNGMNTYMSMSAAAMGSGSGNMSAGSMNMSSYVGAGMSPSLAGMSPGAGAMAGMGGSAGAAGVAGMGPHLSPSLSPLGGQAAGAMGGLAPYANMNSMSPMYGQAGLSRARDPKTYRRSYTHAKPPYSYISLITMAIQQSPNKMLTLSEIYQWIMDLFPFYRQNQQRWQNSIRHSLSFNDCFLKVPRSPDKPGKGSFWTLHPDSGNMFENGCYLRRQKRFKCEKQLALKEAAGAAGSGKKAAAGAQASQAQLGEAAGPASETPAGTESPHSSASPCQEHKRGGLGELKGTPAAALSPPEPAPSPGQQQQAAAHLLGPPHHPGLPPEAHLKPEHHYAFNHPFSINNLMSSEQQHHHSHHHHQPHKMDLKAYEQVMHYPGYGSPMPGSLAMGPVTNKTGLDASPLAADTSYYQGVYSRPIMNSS
Sequence of Bile acid receptor (Homo sapiens) (Q96RI1 whole entry, looked up, the tested form may be a part): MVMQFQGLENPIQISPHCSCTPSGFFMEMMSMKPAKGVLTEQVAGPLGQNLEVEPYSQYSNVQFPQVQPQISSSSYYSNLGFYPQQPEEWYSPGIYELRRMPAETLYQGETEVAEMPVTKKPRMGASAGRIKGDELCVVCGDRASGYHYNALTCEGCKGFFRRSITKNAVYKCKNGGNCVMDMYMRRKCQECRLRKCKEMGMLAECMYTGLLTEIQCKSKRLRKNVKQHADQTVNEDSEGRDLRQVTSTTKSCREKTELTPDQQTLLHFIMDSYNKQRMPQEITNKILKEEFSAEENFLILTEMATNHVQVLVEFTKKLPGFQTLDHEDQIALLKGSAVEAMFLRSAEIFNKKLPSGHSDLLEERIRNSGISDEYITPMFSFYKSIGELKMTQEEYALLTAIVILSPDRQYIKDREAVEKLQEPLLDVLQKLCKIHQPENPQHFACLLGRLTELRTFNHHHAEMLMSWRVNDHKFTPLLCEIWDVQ

CC(C)(C)c1cc([N+](=O)[O-])cc(C(C)(C)C)c1O
active: [3] 52.1 µM
inactive: [1] | [2] | [4] | [5] | [6] | [7] | [8] | [9]

BrCCCCBr
inactive: [1] | [2] | [3] | [4] | [5] | [6] | [7] | [10] | [9]

CC1(C)[C@H](/C=C2\CCSC2=O)[C@@H]1C(=O)OCc1coc(Cc2ccccc2)c1
inactive: [1] | [2] | [3] | [4] | [5] | [6] | [7] | [10] | [9]

CC(C)=CC1C(C(=O)OCc2cccc(Oc3ccccc3)c2)C1(C)C (centres undefined)
inactive: [1] | [3] | [4] | [5] | [6] | [7] | [8] | [10] | [9]
active: [2] 100 µM

CS(=O)(=O)c1ccc(C(=O)C2C(=O)CCCC2=O)c(Cl)c1COCC(F)(F)F
inactive: [1] | [3] | [4] | [5] | [6] | [7] | [10] | [9]
active: [2] 27.3 µM

CC(C)(C#N)N=NC(C)(C)C#N
inactive: [1] | [2] | [3] | [4] | [5] | [6] | [7] | [10] | [9]

c1ccc(-c2cccc(-c3ccccc3)c2)cc1
inactive: [1] | [3] | [4] | [5] | [6] | [7] | [8] | [9]
active: [2] 26.4 µM

COCC(=O)N(c1c(C)cccc1C)[C@H](C)C(=O)OC
inactive: [1] | [2] | [3] | [4] | [6] | [7] | [8] | [9]

CC(C)(C)c1ccc(CCOc2ncnc3ccccc23)cc1
inactive: [1] | [2] | [3] | [4] | [6] | [7] | [8] | [9]

CCN(CC)C(=O)C(Cl)=C(C)OP(=O)(OC)OC
inactive: [1] | [2] | [3] | [4] | [5] | [6] | [7] | [10] | [9]

OC(Cc1ccccc1Cl)(Cn1[nH]cnc1=S)C1(Cl)CC1 (centres undefined)
active: [1] 64.6 µM | [2] 7.38 µM | [9] 100 µM
inactive: [3] | [4] | [6] | [7] | [8] | [10]

CCCCCCCCCCBr
inactive: [1] | [2] | [3] | [4] | [6] | [7] | [8] | [10] | [9]

CCCCOC(C)=O
inactive: [1] | [2] | [3] | [4] | [6] | [7] | [8] | [9]
active: [6] 154 µM

Cc1cccc(N=Nc2ccc(N(C)C)cc2)c1
inactive: [1] | [2] | [3] | [4] | [5] | [6] | [7] | [10] | [9]

ClCc1ccccc1CCl
inactive: [1] | [2] | [6] | [10]
active: [3] 15.7 µM | [4] 33.4 µM | [7] 33.4 µM | [8] 33.4 µM | [9] 45.9 µM

O=CCCl
active: [5] 26.6 µM | [7] 25.5 µM | [9] 51.9 µM
inactive: [1] | [2] | [3] | [4] | [6] | [10]

[Cl][Sn]([c]1ccccc1)([c]1ccccc1)[c]1ccccc1
active: [2] 0.014 µM | [6] 1.2 µM | [7] 0.221 µM
inactive: [1] | [3] | [4] | [8] | [10] | [9]

CCCCN(CCCCO)N=O
active: [2] 3.06 µM
inactive: [1] | [3] | [4] | [5] | [6] | [7] | [10] | [9]

O=C(CCl)NCO
inactive: [1] | [2] | [3] | [4] | [5] | [6] | [7] | [9]

CCOP(=S)(OCC)Oc1ccc(Cl)cc1Cl
active: [2] 10.1 µM
inactive: [1] | [3] | [4] | [6] | [7] | [10] | [9]

Oc1c(Br)cc(Br)cc1Br
active: [2] 24.9 µM
inactive: [1] | [3] | [4] | [5] | [6] | [7] | [9]

c1csc(-c2ccc(-c3cccs3)s2)c1
active: [2] 7.65 µM | [4] 4.46 µM | [9] 3.41 µM
inactive: [1] | [3] | [6] | [7] | [8] | [10]

CC(c1ccc(O)cc1)c1ccc(O)cc1
inactive: [1] | [4] | [6] | [7] | [10] | [9]
active: [2] 0.701 µM | [3] 137 µM

OC[P+](CO)(CO)CO
inactive: [1] | [2] | [3] | [4] | [5] | [6] | [7] | [10] | [9]

CCCCN(CCCC)C(=S)[S-].CCCCN(CCCC)C(=S)[S-].[Ni+2]
inactive: [1] | [2] | [3] | [4] | [5] | [6] | [7] | [10] | [9]

NC(=O)CCl
inactive: [1] | [2] | [3] | [4] | [6] | [7] | [8] | [10] | [9]
